Data: PubChem BioAssay (NCI)
The panel holds about 83,000 compounds, 20% with a hit somewhere; the sample as a whole holds those more often.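 How to read the values: 0–100, growth inhibition (40 = 60% inhibited); 0, no net growth; -100 to 0, cell death (-40 = 40% of starting cells died; -100 = all dead).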 Calls of active or inactive are those of the source. Rule for the calls: active = growth percent below 10; inactive = the rest.

Tests used:
Assay in all cases: NCI-60 one-dose screen, 48 h (100 = growth as untreated, 0 = no growth, -100 = all killed)
Details in all cases: 10 µM unless noted
[1] = system: SR leukemia
[2] = system: RPMI-8226 leukemia
[3] = system: OVCAR-5 ovarian
[4] = system: OVCAR-4 ovarian
[5] = system: SK-OV-3 ovarian
[6] = system: IGROV1 ovarian
[7] = system: OVCAR-3 ovarian
[8] = system: HS 578T breast
[9] = system: NCI/ADR-RES ovarian
[10] = system: T-47D breast
[11] = system: BT-549 breast
[12] = system: MDA-MB-435 melanoma
[13] = system: SW-620 colon
[14] = system: MCF7 breast
[15] = system: HCT-116 colon
[16] = system: HCC-2998 colon
[17] = system: KM12 colon

Measured: growth

CCOC(=O)C1=C(C)N(C)C(=O)N(C)C1c1ccccc1 (stereo not drawn)
inactive: [1] 125% | [2] 99.4% | [3] 84.1% | [4] 103% | [5] 93.9% | [6] 110% | [7] 99.1% | [8] 108% | [9] 100% | [10] 96.3% | [11] 110% | [12] 89.2% | [13] 97.5% | [14] 107% | [15] 79.4% | [16] 93.2% | [17] 103%

Nc1ccc(Cl)c2c(=O)c3ccccc3[nH]c12
inactive: [1] 100% | [2] 71% | [3] 93.2% | [4] 53.8% | [5] 89.2% | [6] 94.7% | [7] 75.2% | [8] 98% | [9] 97% | [10] 82.6% | [11] 75.4% | [12] 86.3% | [13] 86% | [14] 65% | [15] 84.9% | [16] 88.6% | [17] 89.7%

COc1ccc2c(O)cc3c(c2c1)[C@H](CCl)CN3C(=O)c1cc2cc(NC(=O)CCN3CCOCC3)ccc2[se]1
active: [3] -44.6% | [4] -25.4% | [5] -42% | [6] -60.1% | [7] -7.3% | [8] 5.52% | [9] -34.4% | [10] -21.4% | [11] -72.8% | [12] -67.5% | [13] -41.4% | [14] -48% | [15] -55.1% | [16] -88.3% | [17] -57.4%
inactive: [1] 52.5% | [2] 79.7%

Nc1c(C(=O)c2ccc(Cl)cc2)sc(Nc2ccccc2)c1-c1nc2ccccc2s1
active: [4] -9.61% | [5] -0.592% | [7] 4.1%
inactive: [1] 33.2% | [2] 28.3% | [3] 46.4% | [6] 29.1% | [8] 32.4% | [9] 18.8% | [10] 11.8% | [11] 55.2% | [12] 16.7% | [13] 39.3% | [14] 43.9% | [15] 13.9% | [16] 67.5% | [17] 16.1%

C=C(C)[C@@H]1CCC[C@]2(C(=O)OC)CC[C@]3(C)[C@@H](CC[C@@H]4[C@@]5(C)CCCNC(C)(C)[C@@H]5CC[C@]43C)[C@@H]12
inactive: [1] 54.5% | [2] 75.7% | [3] 86.4% | [4] 88.1% | [5] 95.8% | [6] 65.3% | [7] 74.4% | [8] 87.4% | [9] 98.8% | [10] 75.9% | [11] 93.9% | [12] 92.9% | [13] 86.7% | [14] 86.5% | [15] 93.3% | [16] 96.3% | [17] 85.8%

COc1ccc(/C=C\c2cc(OC)c(OC)c(OC)c2)cc1OCC(=O)Nc1nc2ccccc2s1
active: [1] 9.4% | [6] 3.36% | [7] 0.388% | [12] -2.64% | [14] 9.7% | [15] 5.14% | [17] 5.76%
inactive: [2] 22.5% | [3] 65% | [4] 49.2% | [5] 30.4% | [8] 11.3% | [9] 12.7% | [10] 18.5% | [11] 38.7% | [13] 30% | [16] 35.6%

Cc1ccc(OCCOCCOCCOCCOc2ccc(C)n(O)c2=S)c(=S)n1O
active: [1] 6.36% | [5] 0.0112% | [9] 1.43% | [10] 8.09% | [16] 5.72%
inactive: [2] 13.4% | [3] 39.1% | [4] 24.4% | [6] 30.9% | [7] 25% | [8] 44% | [11] 14.1% | [12] 29.4% | [13] 25.7% | [14] 10.1% | [15] 14.3% | [17] 18.6%

Nc1ccc(N)c2c1C(=O)c1cccc([N+](=O)[O-])c1C2=O
inactive: [2] 42.8% | [3] 70.2% | [4] 60.9% | [5] 27.6% | [6] 18.6% | [7] 58.7% | [8] 37.6% | [9] 49.4% | [10] 38.2% | [11] 21.6% | [12] 67.3% | [13] 51.5% | [14] 16.5% | [15] 19.7% | [17] 42%
active: [1] -9.26% | [16] -60.6%

Cn1nc(-c2ccc(Cl)cc2)nc2c(=O)n(C)c(=O)nc1-2
active: [1] -40.5% | [2] -22.7% | [3] -89.1% | [4] -99.7% | [6] 7.78% | [7] -40.2% | [8] -4.75% | [9] -21.5% | [10] -43.2% | [11] -46.5% | [12] -45.8% | [13] -33.2% | [14] -62.5% | [15] -37.7% | [16] -70.2% | [17] -15.3%
inactive: [5] 32.6%

COc1cccc2cc(N(C)c3ncnc4ccccc34)ccc12
inactive: [3] 54.3% | [4] 34.7% | [5] 33.9% | [6] 14.4% | [8] 40.9% | [10] 59.1% | [11] 32.3% | [12] 16.6% | [13] 20.5% | [16] 21.2%
active: [1] 9.25% | [2] -18.3% | [7] 6.13% | [9] 8.39% | [14] 6.28% | [15] 8.07% | [17] 5.11%

C=C(C)[C@@H]1CC[C@]2(COCCCNCCCN)CC[C@]3(C)[C@H](CC[C@@H]4[C@@]5(C)CC[C@H](OCCCN)C(C)(C)[C@@H]5CC[C@]43C)[C@@H]12
inactive: [5] 102% | [7] 47.8% | [8] 87.4% | [11] 99.6%
active: [1] -49.2% | [2] -51.7% | [3] -49% | [4] -79.4% | [6] -81.1% | [9] -80.2% | [10] -65.2% | [12] -91.2% | [13] -80.8% | [14] -77.9% | [15] -82.5% | [16] -24.8% | [17] -89.8%

Cc1c2cnccc2c(C)c2c1c1cc(C(=O)O)ccc1n2C
active: [2] -1.59% | [3] 9.91% | [4] -4.45% | [5] -4.58% | [6] 0.419% | [7] 0.0817% | [8] 8.93% | [9] 3.03% | [10] -10.2% | [11] -1.22% | [12] 5.58% | [13] 7.21% | [14] 1.28% | [15] 2.6% | [16] 4.89% | [17] 5.47%
inactive: [1] 18.6%

O=C(Nc1cccc2c1C(=O)c1cccc(NC(=O)c3ccc(C(=O)Nc4cccc5c4C(=O)c4cccc(NC(=O)c6ccccc6)c4C5=O)cc3)c1C2=O)c1ccccc1
active: [1] 9.04%
inactive: [2] 105% | [3] 91.1% | [4] 98.9% | [5] 99.4% | [6] 41.1% | [7] 106% | [8] 99.5% | [9] 101% | [10] 101% | [11] 72.4% | [12] 112% | [13] 99.9% | [14] 104% | [15] 104% | [16] 101% | [17] 102%

O=C(O)CCCN1C(=O)CSC1=S
inactive: [1] 103% | [2] 98% | [3] 106% | [4] 102% | [5] 109% | [6] 103% | [7] 105% | [8] 98.9% | [9] 103% | [10] 97.7% | [11] 99.8% | [12] 97.7% | [13] 114% | [14] 90.9% | [15] 102% | [16] 104% | [17] 101%

O=C1CCC(C(=O)N/N=C/c2ccc([N+](=O)[O-])cc2)N1 (stereo not drawn)
inactive: [1] 113% | [2] 100% | [3] 105% | [4] 104% | [5] 105% | [6] 100% | [7] 105% | [8] 98.8% | [9] 103% | [10] 99.2% | [11] 106% | [12] 102% | [13] 105% | [14] 94.8% | [15] 105% | [16] 95.3% | [17] 105%

CC/C(=C(/c1ccc(Cl)cc1)c1ccc(OCCCN(C)C)cc1)c1ccc(OC)cc1
inactive: [3] 73.5% | [4] 86.6% | [5] 102% | [6] 63.4% | [7] 68.8% | [8] 84.8% | [9] 82.9% | [10] 51.1% | [11] 86.1% | [12] 64.7% | [15] 46.6% | [16] 16.8% | [17] 31.7%
active: [1] -40.6% | [2] -41.3% | [13] 4.55% | [14] 9.13%

O=C(Nc1ncc(Cc2ccccc2Cl)s1)c1ccc2c(c1)OCCO2
inactive: [2] 19.3% | [3] 33.2% | [4] 43.5% | [5] 32.5% | [6] 28.4% | [8] 19.8% | [10] 33.9% | [11] 18.7% | [13] 31.9% | [14] 12.4% | [16] 19.6%
active: [1] 5.14% | [7] -14.4% | [12] -19.5% | [15] 7.38% | [17] 6.53%
